From the GenesisPotency data set come the findings set out here.

Among all 1,300 compounds or so, fewer than 10 were called active. Not shown: some 3% with an inconclusive outcome. Calls follow the shape of the dose curve; as a rule, active = well fitted inhibition curve with a large enough effect; inconclusive = small, poorly fitted or top-dose-only effect; inactive = flat fitted curve, though single readings scatter. The list is a sample of the results.

In this assay the test system is T1, .
T1 sequence (whole entry): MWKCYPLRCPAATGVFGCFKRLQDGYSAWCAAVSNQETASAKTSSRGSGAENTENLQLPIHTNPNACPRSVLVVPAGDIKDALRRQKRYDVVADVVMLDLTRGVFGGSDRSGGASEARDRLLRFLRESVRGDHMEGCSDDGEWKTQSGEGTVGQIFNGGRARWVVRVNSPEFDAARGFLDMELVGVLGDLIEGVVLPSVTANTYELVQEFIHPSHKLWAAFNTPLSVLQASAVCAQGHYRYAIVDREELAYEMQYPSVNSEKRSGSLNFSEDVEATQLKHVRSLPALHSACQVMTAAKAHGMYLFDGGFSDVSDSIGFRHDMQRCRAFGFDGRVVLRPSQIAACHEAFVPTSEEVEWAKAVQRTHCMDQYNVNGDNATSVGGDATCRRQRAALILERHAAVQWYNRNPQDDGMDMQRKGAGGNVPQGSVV
The assay can be described thus: qHTS of Trypanosoma Brucei Inhibitors: LOPAC Validation (AID 624147). (qHTS replaces the single test concentration by a dilution series.)
Take `N.N.[Cl][Pt][Cl]`: the compound was classed as active.
